Reference: PubChem BioAssay (NCATS)
Results filed as inconclusive are left out. The source made the active and inactive calls. Calls come from the whole dose curve; as a rule, active = well fitted cell-killing curve with a large enough effect; inconclusive = small, poorly fitted or top-dose-only effect, or effect the other way; inactive = flat fitted curve, though single readings scatter. Where a SMILES comes first, the peptide text is derived from it.

How the values were obtained:
Assay in all cases: Primary qHTS to identify gynecologic anti-cancer compounds using libraries of approved drugs and bioactive compounds (AID 1345084); note: nearly all actives have a fitted effect of over 55% in size
[1] = test system: CASKI; settings: Gynecologic cancer cell panel viability, ATPlite luminescence, 48 h; series mostly up to 57.5 µM
Outline: (§1)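 Cell viability after 48 h drug treatment, ATPlite luminescence readout; five doses.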

[2] = test system: Es-2; settings: Gynecologic cancer cell panel viability, ATPlite luminescence, 48 h; series mostly up to 57.5 µM
Outline: as §1

[3] = test system: HeLa; settings: Gynecologic cancer cell panel viability, ATPlite luminescence, 48 h; series mostly up to 57.5 µM
Outline: as §1

[4] = test system: Hek293T; settings: Gynecologic cancer cell panel viability, ATPlite luminescence, 48 h, control line for the selectivity index; series mostly up to 57.5 µM
Outline: as §1

[5] = test system: JEG-3; settings: Gynecologic cancer cell panel viability, ATPlite luminescence, 48 h; series mostly up to 57.5 µM
Outline: as §1

[6] = test system: OV90; settings: Gynecologic cancer cell panel viability, ATPlite luminescence, 48 h; series mostly up to 57.5 µM
Outline: as §1

[7] = test system: PA-1; settings: Gynecologic cancer cell panel viability, ATPlite luminescence, 48 h; series mostly up to 57.5 µM
Outline: as §1

[8] = test system: SKOV3; settings: Gynecologic cancer cell panel viability, ATPlite luminescence, 48 h; series mostly up to 57.5 µM
Outline: as §1

[9] = test system: Tov-21-G; settings: Gynecologic cancer cell panel viability, ATPlite luminescence, 48 h; series mostly up to 57.5 µM
Outline: as §1

[10] = test system: Tov112D; settings: Gynecologic cancer cell panel viability, ATPlite luminescence, 48 h; series mostly up to 57.5 µM
Outline: as §1

Measured: Potency

CC(=O)N[C@@H](CO)C(=O)N[C@@H](CC(=O)O)C(=O)N[C@@H](CCCCN)C(=O)N1CCC[C@H]1C(=O)O (Ac-SDKP-OH)
inactive: all assays above

CC(C)(Oc1ccc(Cl)cc1)C(=O)OCCCOC(=O)C(C)(C)Oc1ccc(Cl)cc1
inactive: all assays above

CCN1CCCC1CN (stereo not given)
inactive: all assays above

O=C(O)CCC(=O)OC[C@@H](NC(=O)C(Cl)Cl)[C@H](O)c1ccc([N+](=O)[O-])cc1
inactive: all assays above

CCOC(=O)NNc1ccc(N(CC)CC(C)O)nn1 (stereo not given)
inactive: all assays above

CCOC(=O)c1cc(=O)c2c(OCC(COc3cccc4oc(C(=O)OCC)cc(=O)c34)OC(=O)[C@@H](N)CCCCN)cccc2o1
inactive: all assays above

CCS(=O)(=O)c1ccc(OC)c(C(=O)OC)c1
inactive: all assays above

Cc1cc(O)c(C)c(C)c1O
inactive: all assays above

CCCC(=O)O[C@]1(C(=O)COC(=O)CC)CC[C@H]2[C@@H]3CCC4=CC(=O)CC[C@]4(C)[C@H]3[C@@H](O)C[C@@]21C
inactive: all assays above

CCCCC(CC)COC(=O)c1ccccc1C(=O)O (stereo not given)
inactive: all assays above

CCOC(=O)OCC/C(SC(=O)OCC)=C(\C)N(C=O)Cc1cnc(C)nc1N
inactive: all assays above

COc1ccc(/C(C)=C/C(=O)O)c(OC)c1
inactive: all assays above

CC(=O)c1ccc(O)c(C(N)=O)c1
inactive: all assays above

O=C(OCC(COC(=O)c1cccnc1)(COC(=O)c1cccnc1)COC(=O)c1cccnc1)c1cccnc1
inactive: all assays above

O=C(c1ccccc1)c1ccccc1
inactive: all assays above

O=C(O)c1[nH]n(-c2ccc(S(=O)(=O)O)cc2)c(=O)c1N=Nc1ccc(S(=O)(=O)O)cc1
inactive: all assays above

COc1cc(/C=C/C(N)=O)cc(OC)c1OC
inactive: all assays above

Brc1ccccc1-c1ccccc1
inactive: all assays above

O=C(OCC1(COC(=O)c2cccnc2)CCCC(COC(=O)c2cccnc2)(COC(=O)c2cccnc2)C1O)c1cccnc1
inactive: all assays above

CCC[C@H](N[C@@H](C)C(=O)N1[C@H](C(=O)O)C[C@@H]2CCCC[C@@H]21)C(=O)OCC
inactive: all assays above

CCc1cccc2c(CCO)c[nH]c12
inactive: all assays above

O=P(O)(O)OCC(O)CO (stereo not given)
inactive: all assays above
